An excerpt weighted towards active compounds, which were near 10% of everything screened.
ALDH1A1 block – ALDH1A1 (human) enzyme inhibition; P00352; Purified ALDH1A1, NADH fluorescence, propionaldehyde substrate; Potency, µM (series often up to 75.3 µM), actives largely listed as inhibitors; 220,000 compounds, 7.3% hits; active = well fitted inhibition curve with a large enough effect, not every such curve was filed as active; inconclusive = small, poorly fitted or top-dose-only effect, or another doubt; inactive = no such curve, though single readings can be large or run the other way
Target sequence (P00352 whole entry, looked up): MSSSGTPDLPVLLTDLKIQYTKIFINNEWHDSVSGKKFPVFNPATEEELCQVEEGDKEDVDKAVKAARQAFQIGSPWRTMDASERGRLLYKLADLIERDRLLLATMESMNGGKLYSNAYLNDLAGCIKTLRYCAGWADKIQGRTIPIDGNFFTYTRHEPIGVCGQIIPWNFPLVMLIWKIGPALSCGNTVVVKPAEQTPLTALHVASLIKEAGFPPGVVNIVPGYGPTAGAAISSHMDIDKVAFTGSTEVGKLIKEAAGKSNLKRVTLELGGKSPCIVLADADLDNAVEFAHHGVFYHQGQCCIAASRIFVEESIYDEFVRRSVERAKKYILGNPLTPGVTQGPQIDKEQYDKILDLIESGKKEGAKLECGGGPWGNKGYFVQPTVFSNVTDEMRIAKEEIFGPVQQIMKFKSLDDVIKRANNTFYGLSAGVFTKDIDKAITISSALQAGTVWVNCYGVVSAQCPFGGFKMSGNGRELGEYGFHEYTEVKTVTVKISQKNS
GLA spleen mod – alpha-galactosidase A (human) modulation; P06280; human spleen homogenate, 4MU-alpha-Gal fluorescence, 40 min; Potency, µM (doses to about 80 µM), actives largely listed as inhibitors; 240,000 compounds, 0.008% hits
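Human spleen homogenate (1 ug) as enzyme source, 4-methylumbelliferyl-alpha-D-galactopyranoside 1 mM final, citrate/phosphate pH 5.0 with 0.01% Tween-20. Compounds 40 min at 37C, NaOH/glycine stop; fluorescence Ex 365/Em 440, Hill-fit AC50.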
GLA inh pH 4.5 – inhibitors of human alpha-galactosidase A at pH 4.5; P06280; purified enzyme, 4-MU-alpha-Gal fluorescence, pH 4.5; activity change, negative = inhibition, % at 105 µM; 230,000 tested, under 10 active
HPGD block – HPGD (human) dehydrogenase inhibition; purified HPGD, NADH fluorescence kinetic, PGE2 substrate; Potency, µM, actives largely listed as inhibitors; 150,000 compounds, 4.3% hits; AID 894; active = well fitted inhibition curve with a large enough effect, not every such curve was filed as active; inconclusive = small, poorly fitted or top-dose-only effect, or another doubt; inactive = no such curve, though single readings can be large or run the other way
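NADH formation kinetics: reaction with 30 uM PGE2 and 1 mM NAD+ (final), 20 nM enzyme, Tris-HCl pH 8 with Tween 20, after 15 min compound preincubation at room temperature. Fluorescence change, last versus first of five reads.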
PNC assembly inh – perinucleolar compartment assembly inhibition | 140,000 compounds, 3.1% hits | activity change (PNC), negative = inhibition, % at 10 µM | AID 2417 | PC3M PTB-GFP, PNC prevalence imaging, 16 h; active compounds read low;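 active = readout at or below -70, meaning at least 70% loss of cells showing the perinucleolar compartment, a nuclear body marking cancer cells; inconclusive = readout between -30 and a set limit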
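Read-out is percentage of cells bearing a perinucleolar compartment, from automated 20x imaging of fixed, Hoechst-stained PC3M PTB-GFP cells. Cells were seeded 4 h, then exposed 16 h to compound (23 nl of library stock) in duplicate plates.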
12-hLO inh – inhibitors of human 12-lipoxygenase (ALOX12); P18054; Potency, µM (series often up to 57.1 µM), most hits filed as inhibitors; 150,000 compounds, 0.12% hits; purified 12-hLO, xylenol orange hydroperoxide absorbance; note: nearly all actives have a fitted effect of over 55% in size
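Lipoxygenase turnover measured by absorbance at 573 and 405 nm after Fe-XO development. Human 12hLO 150 nM, arachidonate 40 uM, pH 7.0 Hepes buffer with detergent; 15 min compound preincubation, 30 min reaction.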
Each line names hits and unclear results; the compound was inactive in the other large screens. Unless noted, calls come from the whole dose curve; as a rule, active = well fitted curve in the direction sought with a large enough effect; inconclusive = small, poorly fitted or top-dose-only effect, or another doubt; inactive = no such curve, though single readings can be large; an effect the other way counts as inactive or inconclusive.

CSc1ccc(S(=O)(=O)Nc2ccc3c(c2)OCCO3)cc1	ALDH1A1 block 15.8µM
CC1(C)C(OC(=O)CCC(=O)O)CC[C@]2(C)C1CC[C@@]1(C)C2C(=O)C=C2[C@@H]3C[C@@](C)(C(=O)O)CC[C@]3(C)CCC21C (stereo partly drawn)	none (no result: PNC assembly inh)
CCc1nnc(NC(=O)CSc2ncnc3c2cnn3-c2ccc(OC)cc2)s1	ALDH1A1 block inconclusive, HPGD block inconclusive
COC(=O)N/N=C/c1cn(CC(C)COc2ccccc2)c2ccccc12 (stereo not drawn)	ALDH1A1 block inconclusive, PNC assembly inh inconclusive
O=C(CN1C(=O)c2cccc3cccc1c23)NCc1cccnc1	none
Cc1ccc(C2(C)NC(=O)N(CC(=O)NCCC3=CCCCC3)C2=O)cc1 (stereo not drawn)	none
c1ccc(Cn2nnnc2C(c2cccs2)N2CCc3ccccc3C2)cc1 (stereo not drawn)	ALDH1A1 block inconclusive
O=C(c1ccccc1C(=O)N(c1ccccc1)c1ccccc1)N1CCCCC1	none
CCOc1ccc(N2C(=O)/C(=C/c3cccs3)N(C)C2=S)cc1	none
CC1=C(C(=O)Nc2ccccc2C)C(c2ccc(C)o2)NC(=S)N1 (stereo not drawn)	ALDH1A1 block inconclusive
CC1(C)O[C@@H]2[C@@H](O1)C(c1ccccc1)(c1ccccc1)OP(=O)(O)OC2(c1ccccc1)c1ccccc1	none (no result: PNC assembly inh, 12-hLO inh)
CCOC(=S)N/C(=N\S(=O)(=O)c1ccc(C)cc1)c1ccccc1	ALDH1A1 block 14µM, HPGD block 25µM
CCCCOC(=O)Nc1ccccc1C(=O)N1CCCC1	ALDH1A1 block inconclusive, PNC assembly inh -113
O=C(NCc1ccc2c(c1)OCO2)c1cccnc1Cl	none (no result: HPGD block, PNC assembly inh, 12-hLO inh)
COc1ccc(NC(=S)NCc2ccc(S(N)(=O)=O)cc2)c(OC)c1	ALDH1A1 block inconclusive, HPGD block 14µM
COc1cc(C(C)=O)ccc1Oc1ncnc2c1cnn2-c1ccc(F)cc1	HPGD block 16µM, PNC assembly inh inconclusive
COc1ccc(NC(=S)NCCc2c(C)[nH]c3ccc(OC)cc23)cc1	none (no result: HPGD block, PNC assembly inh, 12-hLO inh)
O=c1c(O)cccc2cc(O)c(O)c(O)c12	ALDH1A1 block 8.91µM, HPGD block 5.01µM (no result: PNC assembly inh)
N#Cc1nc(-c2ccco2)oc1N1CCCC1	ALDH1A1 block inconclusive, HPGD block inconclusive
CC(C)(C)NCC(O)COc1cccc2c1C[C@H](O)[C@H](O)C2 (stereo partly drawn)	PNC assembly inh -115 (no result: GLA inh pH 4.5)
O=S(=O)(Nc1ccc(N2CCOCC2)cc1)c1cccs1	ALDH1A1 block inconclusive
O=C(N/N=C/c1ccc(-c2ccccc2Cl)o1)c1ccccc1	ALDH1A1 block inconclusive (no result: HPGD block, PNC assembly inh, 12-hLO inh)
COc1ccc(-c2nn3c(C4CCCCC4)nnc3s2)cc1OC	ALDH1A1 block 13µM, HPGD block inconclusive
Cc1ccc2cc(CN(Cc3nnnn3C3CCCCC3)CC3CCCO3)c(=O)[nH]c2c1 (stereo not drawn)	ALDH1A1 block 8.9µM, 12-hLO inh inconclusive
COc1ccc(-n2nc(C(=O)NCC(=O)N3CCN(c4ccccn4)CC3)c3ccccc3c2=O)cc1	ALDH1A1 block 28.2µM, HPGD block inconclusive
Cc1ccc(OCC(=O)N2N=C(c3ccc(Cl)cc3)CC2c2ccco2)c([N+](=O)[O-])n1 (stereo not drawn)	ALDH1A1 block inconclusive (no result: HPGD block, PNC assembly inh, 12-hLO inh)
CC(C)CC(=O)Nc1cc([N+](=O)[O-])ccc1Cl	none
CCCn1c(SCc2ccccc2)nc2c1c(=O)[nH]c(=O)n2C	ALDH1A1 block inconclusive, HPGD block inconclusive
NC(=S)N=Nc1c(O)n(Cc2ccc(F)cc2)c2ccccc12	ALDH1A1 block 1.4µM (no result: HPGD block)
CCOc1ccc(-n2c(N)c(C(=O)N3CCN(C)CC3)sc2=S)cc1	none (no result: HPGD block, PNC assembly inh, 12-hLO inh)
CCN1C(=O)c2ccc(C(=O)Nc3nccs3)cc2C1=O	ALDH1A1 block 4.5µM, PNC assembly inh inconclusive
COc1ccccc1C(CCN(Cc1cccs1)C(C)=O)c1ccco1 (stereo not drawn)	ALDH1A1 block 8.9µM (no result: HPGD block)
CC(CC(=O)Nc1ccccc1C(F)(F)F)c1ccccc1 (stereo not drawn)	PNC assembly inh inconclusive
CCOc1cccc(N2C(=O)CC(NNC(=O)c3ccc(Br)o3)C2=O)c1 (stereo not drawn)	ALDH1A1 block 11.2µM (no result: HPGD block, PNC assembly inh, 12-hLO inh)
O=C(NC1=NCCS1)c1sc2cc(F)ccc2c1Cl	none
